Out of some 85,000 compounds screened, about 5,100 (6%) were called active. Only a selection was taken, and actives are over-represented in it overall. Values without a mark were called inactive.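 Rule for the calls: active = viability at or below 40%; inactive = viability above 40%.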

The assay is described as follows: H69AR cell viability reduction – human, 86K library, primary screen (AID 598).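 Note: multidrug resistant small cell line overexpressing MRP-1 efflux transporter; 100% = mean luminescence of untreated control wells.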 Conditions: H69AR lung tumor viability, ATP luminescence, 72 h; at 10 µM; stronger effect = lower value.
The term viability denotes a read-out of living cells in per cent, often relative to untreated cells. Turning to `CCC(C)NC(=O)C1CCCN(C(=O)NC2CCCCC2)C1` (configuration not stated), the viability was 94.6%.

In the case of `O=C(COc1ccc(S(=O)(=O)NCc2ccccc2)cc1)N1CCOCC1`, the viability is 97.4%.

`CCN(CC)S(=O)(=O)c1ccc2c3c(cccc13)C(=O)S2`: the viability is 69%.

Regarding `Cc1ccc(OCC(O)CN2CCN(CC(O)COc3ccc(C)cc3Cl)CC2)c(Cl)c1` (configuration not stated), the viability was 1.96% (active).

Take `COC(=O)c1ccc(NC(=O)C23CC4CC(C2)CC(n2cnc(Cl)n2)(C4)C3)cc1`: the viability is 72.7%.

For the compound `CCOc1ccc2c(c1)C(c1ccc(C)cc1)=NNC(c1ccc(C)cc1)=N2`, the viability was 21% (active).

For the compound `O=C(Nc1ccc(-c2nnc(-c3ccccc3)o2)cc1)c1ccc(Br)o1`, the viability is 39.8% (active).

Turning to `Cc1cccc(-c2noc(-c3ccc(F)cc3)n2)c1`, the viability is 91.5%.

`O=C(O)CCC(=O)NCc1ccc(C(=O)O)cc1`: the viability is 96%.

Regarding `O=C(Nc1ccc2c(c1)OCCO2)C(c1ccc(F)cc1)N1CCCCC1` (configuration not stated), the viability was 99.9%.

Take `O=C(Nc1ccc(S(=O)(=O)N2CCc3ccccc3C2)cc1)c1ccccc1`: the viability is 69%.

For the compound `c1ccc2c(NCC3CCCO3)nc(-c3ccncc3)nc2c1` (configuration not stated), the viability is 35.5% (active).

Regarding `COc1ccc(-n2ncc3c(N4CCc5ccccc54)ncnc32)cc1`, the viability was 43.4%.

Consider `CC(=NCc1ccco1)c1c(C(F)(F)F)[nH]n(-c2nc3ccccc3s2)c1=O`, for which the viability is 63.2%.

Regarding `CCCCCCc1cc2cc(-c3nnc(-c4ccccc4)o3)c(=O)oc2cc1O`, the viability was 9.42% (active).

In the case of `CCOC(=O)c1cnc(SCC(=O)NCc2ccco2)nc1N`, the viability is 91.3%.

Take `CC(=O)Nc1ccc(NC(=O)CSCc2cnn(-c3ccccc3)c2-n2cccc2)cc1`: the viability is 87.6%.

With `Cc1cc2nc(C)n(CCCNC(=O)Nc3ccccc3)c2cc1C`, the viability was 91.7%.

Consider `CCc1ccc(CNC(=O)C2CCCN(c3nc4ccccc4o3)C2)cc1` (configuration not stated), for which the viability is 92.4%.

With `Cc1ccc(NC(=O)N2CCC(c3nc4c(nnn4Cc4c(F)cccc4Cl)c(=O)[nH]3)CC2)cc1`, the viability was 67.6%.

In the case of `Cc1cccc(NC(=O)CSc2nnc(-c3ccco3)o2)c1`, the viability was 96.2%.

Take `O=C(Cn1cnc2ccccc2c1=O)NCC1COc2ccccc2O1` (configuration not stated): the viability was 104%.

With `O=C(CSc1nnc(-c2ccco2)n1-c1ccccc1)NCCc1ccccc1`, the viability was 82%.

As for `CCC(C(=O)NC1CCCC1)N(C(=O)c1snc(C(N)=O)c1N)c1ccc2c(c1)OCCO2` (configuration not stated), the viability is 33.1% (active).

With `Cc1nn(C)cc1CNC(=O)Nc1ccc(Cl)cc1`, the viability is 90.8%.

As to `CCCCC(C(=O)OCC(=O)c1ccc(OC)cc1)N1C(=O)c2ccccc2C1=O` (configuration not stated), the viability was 95%.

Consider `Cc1ccccc1NC(=O)c1cnn(-c2ccccc2)c1NC(=O)c1ccco1`, for which the viability is 84.4%.

On to `N#Cc1c(N)nc2c3c(sc(=N)c2c1N)NC(=O)CC3c1ccccc1Cl` (configuration not stated), for which the viability is 113%.

For `COc1ccc([N+](=O)[O-])cc1C1NN=C(c2cccc3ccccc23)S1` (configuration not stated), the viability is 27.1% (active).

Take `CC(C)(C)n1nnnc1C(c1ccc(Cl)cc1)N1CCSCC1` (configuration not stated): the viability was 82.5%.

With `COc1ccccc1C(=O)n1nc(-c2ccccc2)nc1N`, the viability is 90.3%.

`COc1ccc(C2=NO[C@@H]3C(=O)N(Cc4ccccc4)C(=O)[C@H]23)cc1OC`: the viability is 95.8%.

In the case of `COc1ccc(Nc2nc(=O)[nH]nc2C)cc1`, the viability was 95.5%.

Take `CCCCNC(=O)CSc1nnc(-c2ccco2)n1C`: the viability is 81.6%.

Take `CCCCNC(=O)CSc1nccn1Cc1ccccc1`: the viability is 99.2%.

In the case of `Cc1ccc(S(=O)(=O)N2CCC(C(=O)NCC3CCCO3)CC2)cc1` (configuration not stated), the viability was 105%.

In the case of `COC(=O)C1=C(C(=O)c2ccc(C)cc2)C(c2ccccc2)n2nnnc2N1` (configuration not stated), the viability is 93.9%.

`CC(c1ccco1)N(C(=O)Nc1ccccc1)C1CCCCC1` (configuration not stated): the viability is 77.7%.

Regarding `Cc1nn(C)c(C)c1S(=O)(=O)N1CCc2ccccc21`, the viability is 95.6%.

As for `O=C1c2ccccc2S(=O)(=O)N1CC(O)Cn1c2ccccc2c2ccccc21` (configuration not stated), the viability was 92.4%.

In the case of `CCOC(=O)C(C)Sc1nc2ccccc2c(=O)n1CC1CCCCC1` (configuration not stated), the viability is 82.4%.

With `CCCCOc1ccc(N(CC(=O)NCC2CCCO2)C(=O)CCC(=O)Nc2cc(C)ccn2)cc1` (configuration not stated), the viability was 102%.

Take `COc1cc(-c2nc(-c3ccncc3)no2)cc(OC)c1OC`: the viability was 88.6%.

With `O=C(Nc1ccon1)c1sc2ccccc2c1Cl`, the viability was 88.1%.

Consider `CC(C)c1nc2ccc(C(=O)O)cc2[nH]1`, for which the viability was 94.4%.

With `CC(C)OC(=O)c1c(NC(=O)c2ccco2)sc2c1CCCC2`, the viability is 109%.

In the case of `COc1ccccc1NC1=NC(c2ccc(Cl)cc2)N=C(N)N1` (configuration not stated), the viability was 19.5% (active).

For `Cc1c(-c2ccccc2)nc(N)c(C#N)c1-c1cccs1`, the viability was 77%.

`Cc1nnc(SCC(=O)N2CCc3ccccc3C2)s1`: the viability was 85.3%.

As for `Cc1cc(C)nc(N2CCN(c3ncnc4c3oc3ccccc34)CC2)n1`, the viability was 103%.

Take `CC(=O)c1ccc(Oc2cc(C)nc(-n3nc(C)cc3C)n2)cc1`: the viability was 23.4% (active).

In the case of `O=C(COC(=O)c1n[nH]c2ccccc12)NCc1ccccc1`, the viability is 96.7%.

For `CCOCCn1c(C(C)C)nc2ccccc21`, the viability is 102%.

With `COC(=O)c1ccc(N(CC(=O)NC2CCCC2)C(=O)CNC(=O)c2ccco2)cc1`, the viability is 94.9%.

`Cc1noc(/C=C/c2ccco2)c1S(=O)(=O)N1CCC(C(=O)N2CCc3ccccc32)CC1`: the viability was 81.4%.

For `COCCCn1c(SCC(=O)Nc2ccccc2)nnc1-c1ccncc1`, the viability is 95.9%.

As to `CC1(C)CCc2nc(SCc3ccccc3)c(C#N)cc2C1`, the viability was 81.4%.

Consider `Cc1cccc2nc(CSc3nc4[nH]ncc4c(=O)n3-c3cccc(Cl)c3)cc(=O)n12`, for which the viability is 41.8%.

Consider `CC(=O)C1=C(C)NC(C)=C(C(C)=O)C1c1cn(-c2ccccc2)nc1-c1cccs1`, for which the viability is 93.4%.

Take `C=CCN(C(=O)Nc1ccc2oc(C)nc2c1)c1ccccc1`: the viability is 78.7%.

On to `Cc1cc(NC(=O)CN2CCCC(C)C2)n(-c2nc3ccccc3s2)n1` (configuration not stated), for which the viability is 62.1%.

Consider `CSc1ncccc1C(=O)OCC(=O)N1CCOCC1`, for which the viability was 96%.
